Test results taken from PubChem BioAssay (Tox21).
Results filed as inconclusive are left out. Calls of active or inactive are those of the source. Calls come from the whole dose curve; as a rule, active = well fitted curve in the direction sought with a large enough effect in the repeat runs; inconclusive = weak or mixed curves; inactive = no such curve, though single readings can be large; an effect the other way counts as inactive or inconclusive.

Experiments:
[1] = Caspase-3/7 induction in HepG2 cells by small molecules, qHTS assay (AID 1346978); note: nearly all actives have a fitted effect of over 15% in size
How it was run: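 Wild-type HepG2 cells (2,000/well) were settled 5 h at 37 C, 5% CO2, then exposed to compounds in DMSO for 17 h. Caspase-3/7 activity was read by luminescence 30 min after adding Caspase-Glo 3/7 reagent at room temperature.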

[2] = Caspase-3/7 induction in CHO-K1 cells by small molecules, qHTS cell viability counter screen (AID 1346979); note: nearly all actives have a fitted effect of over 35% in size; note: potency is the fitted concentration of half-maximal effect
How it was run: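 Following a 5hr settling period, CHO-K1 cells at 1,500 per well received DMSO-dissolved compounds. Cell viability was quantified 16hr later by CellTiter-Fluor fluorescence, measured after 1hr with reagent at 37C.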

[3] = Caspase-3/7 induction in CHO-K1 cells by small molecules, qHTS assay (AID 1346980); note: nearly all actives have a fitted effect of over 15% in size
How it was run: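 Wild-type cells were seeded at 1,500 per well and settled 5 hr at 37 C, 5% CO2, then exposed to DMSO-dissolved compounds for 17 hr. Caspase-Glo 3/7 reagent was added, and luminescence was read after 30min at room temperature.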

[4] = Caspase-3/7 induction in HepG2 cells by small molecules, qHTS cell viability counter screen (AID 1346981); note: nearly all actives have a fitted effect of over 30% in size; note: potency is the fitted concentration of half-maximal effect; for activity change, negative = cytotoxicity: series mostly up to about 92 µM
How it was run: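 Viability determined by CellTiter-Fluor fluorescence in HepG2 wells also used for the luminescent Caspase-Glo 3/7 read. Compounds were present for 16 hr at 37 C, 5% CO2 before reagent addition.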

[5] = molecular target: Nuclear receptor subfamily 1 group I member 2 (Homo sapiens) (UniProt O75469); assay: Human pregnane X receptor (PXR) small molecule agonists, qHTS assay (AID 1346982); note: nearly all actives have a fitted effect of over 35% in size; note: potency is the fitted concentration of half-maximal effect
Chain of Nuclear receptor subfamily 1 group I member 2 (Homo sapiens) (O75469 whole entry, looked up): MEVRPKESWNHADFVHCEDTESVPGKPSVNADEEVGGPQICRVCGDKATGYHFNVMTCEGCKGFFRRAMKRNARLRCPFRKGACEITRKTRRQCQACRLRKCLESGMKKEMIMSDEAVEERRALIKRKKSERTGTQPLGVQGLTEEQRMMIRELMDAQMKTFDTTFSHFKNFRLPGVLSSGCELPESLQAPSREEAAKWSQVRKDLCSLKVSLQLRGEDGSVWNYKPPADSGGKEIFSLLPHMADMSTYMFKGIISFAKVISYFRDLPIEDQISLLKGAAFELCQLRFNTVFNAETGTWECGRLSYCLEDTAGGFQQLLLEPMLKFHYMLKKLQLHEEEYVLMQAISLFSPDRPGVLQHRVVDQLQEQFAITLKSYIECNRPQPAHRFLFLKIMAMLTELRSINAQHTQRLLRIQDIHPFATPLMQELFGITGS
How it was run: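 Compound-induced hPXR transactivation of a CYP3A4 luciferase reporter was scored in HepG2 PXR-Luc cells over 24 hr at 37 C, 5% CO2, by luminescence.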

[6] = molecular target: Cytochrome P450 2D6 (Homo sapiens) (UniProt P10635); assay: Cytochrome P450 Family 2 Subfamily D Member 6 (CYP2D6) small molecule antagonists: luciferase reporter qHTS assay (AID 1671196); note: nearly all actives have a fitted effect of over 50% in size; note: potency is the fitted concentration of half-maximal effect; for activity change, negative = inhibition: series mostly up to about 120 µM
Chain of Cytochrome P450 2D6 (Homo sapiens) (P10635 whole entry, looked up): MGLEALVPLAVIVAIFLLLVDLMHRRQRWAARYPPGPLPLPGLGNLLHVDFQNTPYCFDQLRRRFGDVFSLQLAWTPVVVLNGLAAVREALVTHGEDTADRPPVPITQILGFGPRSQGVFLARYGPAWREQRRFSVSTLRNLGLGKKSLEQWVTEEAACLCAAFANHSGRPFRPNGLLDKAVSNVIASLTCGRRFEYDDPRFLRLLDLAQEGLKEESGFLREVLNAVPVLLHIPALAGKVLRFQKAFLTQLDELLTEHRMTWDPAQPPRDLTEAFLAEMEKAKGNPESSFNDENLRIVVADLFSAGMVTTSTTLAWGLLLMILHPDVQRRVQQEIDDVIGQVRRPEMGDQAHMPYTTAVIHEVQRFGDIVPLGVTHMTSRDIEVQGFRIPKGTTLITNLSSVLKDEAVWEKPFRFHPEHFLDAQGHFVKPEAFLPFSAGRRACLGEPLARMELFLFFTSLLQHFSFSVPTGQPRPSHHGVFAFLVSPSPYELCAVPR
How it was run: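 Each well received CYP2D6 with its proluciferin substrate and chemical, sat 10 min, then got NADPH regeneration solution for 1 h at room temperature. Luminescence in RLU served as the activity measure.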

[7] = molecular target: Cytochrome P450 2C19 (Homo sapiens) (UniProt P33261); assay: Cytochrome P450 Family 2 Subfamily C Member 19 (CYP2C19) small molecule antagonists: luciferase reporter qHTS assay (AID 1671197); note: nearly all actives have a fitted effect of over 65% in size; note: potency is the fitted concentration of half-maximal effect; for activity change, negative = inhibition: series mostly up to about 120 µM
Chain of Cytochrome P450 2C19 (Homo sapiens) (P33261 whole entry, looked up): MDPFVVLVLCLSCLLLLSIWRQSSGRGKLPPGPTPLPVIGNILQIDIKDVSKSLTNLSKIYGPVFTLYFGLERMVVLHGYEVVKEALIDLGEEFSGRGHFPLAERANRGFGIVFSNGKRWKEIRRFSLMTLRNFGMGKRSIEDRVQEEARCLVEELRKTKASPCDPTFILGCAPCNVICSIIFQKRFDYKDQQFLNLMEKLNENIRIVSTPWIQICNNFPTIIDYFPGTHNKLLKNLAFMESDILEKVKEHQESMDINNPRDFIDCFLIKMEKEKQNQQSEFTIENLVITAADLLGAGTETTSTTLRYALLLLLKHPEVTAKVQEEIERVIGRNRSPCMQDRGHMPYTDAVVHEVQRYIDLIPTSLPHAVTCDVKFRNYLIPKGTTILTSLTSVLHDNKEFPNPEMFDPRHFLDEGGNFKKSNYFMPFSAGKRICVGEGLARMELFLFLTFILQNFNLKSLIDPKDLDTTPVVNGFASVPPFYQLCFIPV
How it was run: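 First, compounds are pinned into enzyme-substrate mix and held 10 min at room temperature. Second, NADPH regeneration solution is added and plates incubate 1 h at 37C. Third, detection reagent is added and luminescence read after 20 min.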

[8] = molecular target: Cytochrome P450 2C9 (Homo sapiens) (UniProt P11712); assay: Cytochrome P450 Family 2 Subfamily C Member 9 (CYP2C9) small molecule antagonists: luciferase reporter qHTS assay (AID 1671198); note: nearly all actives have a fitted effect of over 50% in size; note: potency is the fitted concentration of half-maximal effect; for activity change, negative = inhibition: series mostly up to about 120 µM
Chain of Cytochrome P450 2C9 (Homo sapiens) (P11712 whole entry, looked up): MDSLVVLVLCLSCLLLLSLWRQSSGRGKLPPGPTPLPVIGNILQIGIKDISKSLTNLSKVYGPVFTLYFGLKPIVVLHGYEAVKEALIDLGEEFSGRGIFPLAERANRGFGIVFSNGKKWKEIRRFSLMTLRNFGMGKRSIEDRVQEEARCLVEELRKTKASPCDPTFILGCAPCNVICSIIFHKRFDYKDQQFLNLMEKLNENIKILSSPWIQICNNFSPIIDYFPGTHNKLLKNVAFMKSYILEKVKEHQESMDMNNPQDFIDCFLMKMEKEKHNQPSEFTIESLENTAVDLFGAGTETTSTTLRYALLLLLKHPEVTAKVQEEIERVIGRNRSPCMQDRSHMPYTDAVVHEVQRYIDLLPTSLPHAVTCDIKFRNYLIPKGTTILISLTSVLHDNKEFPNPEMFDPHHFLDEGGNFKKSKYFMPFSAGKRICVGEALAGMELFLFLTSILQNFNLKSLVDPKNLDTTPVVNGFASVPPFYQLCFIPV
How it was run: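 CYP2C9 activity was measured with a P450-Glo proluciferin substrate. Enzyme–substrate mix was held with compound for 10 min at room temperature, then NADPH regeneration solution was added for 1 h at 37C. Luciferin product was read as luminescence.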
% is set by controls: 0 for no effect and ±100 for the full control effect.

CS(C)(=O)=O
inactive: Potency [1] | Potency [2] | Potency [3] | Potency [4] | Potency [5] | Potency [6] | Potency [7] | Potency [8]

OCCC(O)CO (centres undefined)
inactive: Potency [1] | Potency [2] | Potency [3] | Potency [4] | Potency [5] | Potency [6] | Potency [7] | Potency [8]

Cc1cccc(N(C)C)c1
inactive: Potency [1] | Potency [2] | Potency [3] | Potency [4] | Potency [5] | Potency [6] | Potency [8]

CCCCCCS
inactive: Potency [1] | Potency [2] | Potency [3] | Potency [4] | Potency [5] | Potency [6] | Potency [7] | Potency [8]

CCCCOC(=O)C(C)CC (centres undefined)
inactive: Potency [1] | Potency [2] | Potency [3] | Potency [4] | Potency [5] | Potency [6] | Potency [8]

O=C1C=CC(=O)N1c1ccccc1
inactive: Potency [1] | Potency [3] | Potency [5]
active: Potency [2] 9.69 µM | Potency [4] 61.1 µM | Potency [6] 39.9 µM | Potency [7] 20 µM | Potency [8] 28.3 µM

O=S(O)O
inactive: caspase activation [1] -0.246% [at 19 µM] | activity change, negative = cytotoxicity [2] 9.18% [at 19 µM] | caspase-3/7 activation [3] 0.497% [at 19 µM] | activity change, negative = cytotoxicity [4] -4.78% [at 19 µM] | activation [5] 8.59% [at 19 µM] | activity change, negative = inhibition [6] -20.2% [at 23.6 µM] | activity change, negative = inhibition [7] 0.673% [at 23.6 µM] | activity change, negative = inhibition [8] -8.41% [at 23.6 µM]

NCCCCCCNCCCCCCN
inactive: Potency [1] | Potency [2] | Potency [3] | Potency [4] | Potency [5] | Potency [7] | Potency [8]
active: Potency [6] 4.94 µM

CCOC(OCC)C(=O)c1ccccc1
inactive: Potency [1] | Potency [2] | Potency [3] | Potency [4] | Potency [5] | Potency [6] | Potency [7] | Potency [8]

S=C(SSSSSSC(=S)N1CCCCC1)N1CCCCC1
inactive: caspase activation [1] 0.0321% [at 19 µM] | caspase-3/7 activation [3] 1.75% [at 19 µM] | activity change, negative = cytotoxicity [4] 7.87% [at 19 µM] | activation [5] 19.2% [at 19 µM] | activity change, negative = inhibition [6] -19.3% [at 23.6 µM]
active: Potency [2] 7.56 µM | Potency [8] 7.83 µM

CCCCCCCCCCCCCc1ccccc1
inactive: Potency [1] | Potency [2] | Potency [3] | Potency [4] | Potency [5] | Potency [6] | Potency [7] | Potency [8]

CCC1(c2cnc[nH]2)Cc2ccccc2C1
inactive: Potency [1] | Potency [2] | Potency [3] | Potency [4] | Potency [5]
active: Potency [6] 0.977 µM | Potency [7] 0.977 µM | Potency [8] 1.55 µM

Cc1cnccn1
inactive: Potency [1] | Potency [2] | Potency [3] | Potency [4] | Potency [5] | Potency [6] | Potency [7] | Potency [8]

CCCCCCCOC(=O)c1ccccc1C(=O)OCCCCCCC
inactive: Potency [1] | Potency [2] | Potency [3] | Potency [4] | Potency [5] | Potency [6]
active: Potency [7] 39.9 µM | Potency [8] 17.8 µM

CCNc1nc(NC(C)CC)nc(OC)n1 (centres undefined)
inactive: Potency [1] | Potency [2] | Potency [3] | Potency [4] | Potency [6] | Potency [8]
active: Potency [5] 24.3 µM | Potency [7] 7.96 µM

OCCCCl
inactive: Potency [1] | Potency [2] | Potency [3] | Potency [4] | Potency [5] | Potency [6] | Potency [7] | Potency [8]

CCCCCCCCCCc1ccccc1
inactive: Potency [1] | Potency [2] | Potency [3] | Potency [4] | Potency [5] | Potency [6] | Potency [7] | Potency [8]

c1ccc(Sc2ccccc2)cc1
active: Potency [7] 7.1 µM
inactive: Potency [1] | Potency [2] | Potency [3] | Potency [4] | Potency [5] | Potency [6] | Potency [8]

CC1CCCCC1
inactive: Potency [1] | Potency [2] | Potency [3] | Potency [4] | Potency [5] | Potency [6] | Potency [7] | Potency [8]

O=C1OC(=O)c2ccc3c4c(ccc1c24)C(=O)OC3=O
inactive: Potency [1] | Potency [2] | Potency [3] | Potency [4] | Potency [5] | Potency [6] | Potency [7] | Potency [8]

COc1ccccc1C=O
inactive: Potency [1] | Potency [2] | Potency [3] | Potency [4] | Potency [5] | Potency [6] | Potency [7] | Potency [8]

CCO[Si](C)(C)OCC
inactive: Potency [1] | Potency [2] | Potency [3] | Potency [4] | Potency [5] | Potency [6] | Potency [7] | Potency [8]

C=C/C=C/C=C/CCCCC
active: Potency [8] 16.9 µM
inactive: caspase activation [1] -0.0295% [at 19 µM] | activity change, negative = cytotoxicity [2] -1.73% [at 19 µM] | caspase-3/7 activation [3] 0.387% [at 19 µM] | activity change, negative = cytotoxicity [4] -1.07% [at 19 µM] | activation [5] 9.15% [at 19 µM] | activity change, negative = inhibition [6] -25.6% [at 23.6 µM]

CCCCCCCC(=O)OCC
inactive: Potency [1] | Potency [2] | Potency [3] | Potency [4] | Potency [5] | Potency [6] | Potency [7] | Potency [8]

CC[N+](CC)(CC)Cc1ccccc1
inactive: Potency [1] | Potency [2] | Potency [3] | Potency [4] | Potency [5] | Potency [7] | Potency [8]
active: Potency [6] 35.6 µM

CCC(C)C(=O)OC (centres undefined)
inactive: Potency [1] | Potency [2] | Potency [3] | Potency [4] | Potency [5] | Potency [6] | Potency [7] | Potency [8]
